Rows were chosen to be rich in hits. Some 3.9% of all compounds tested hit in one or more screens of this group.
ALR H2O2 inh: human ALR oxidase inhibition via reduced H2O2 | inhibition, % (test concentration not listed) | purified ALR, DTT oxidation, H2O2 HRP-luminol luminescence | P55789 | AID 485317 | hit rate 3.8% among 290,000;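 active means mean replicate inhibition above about 79%, with every replicate also reaching it, limit read from the data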
Target sequence (P55789 whole entry, looked up): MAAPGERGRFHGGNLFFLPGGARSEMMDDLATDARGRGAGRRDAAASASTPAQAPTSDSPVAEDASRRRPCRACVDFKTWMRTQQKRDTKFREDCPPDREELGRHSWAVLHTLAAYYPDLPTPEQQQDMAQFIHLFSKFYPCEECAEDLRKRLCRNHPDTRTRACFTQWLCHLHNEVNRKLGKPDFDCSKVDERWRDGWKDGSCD
NSD2 HMT inh: inhibitors of human histone methyltransferase NSD2 | hit rate 0.54% among 310,000 | inhibition, % at 12.5 µM | AID 743445 | NSD2 peptide methylation, AlphaScreen, 120 min; in the data active means inhibition above about 50%
N-glyco inh: N-linked glycosylation inhibition; D54 ERlucT glycosylation luciferase reporter, 24 h; percent of 100 nM tunicamycin response; reporter increase, % at 12.5 µM; hit rate 0.23% among 360,000;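 active means mean luciferase reporter signal, scaled so untreated is 0 and the glycosylation-blocking control 100, at or above a set limit in every replicate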;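 further: luciferase carries N-glycosylation sites so blocking glycosylation raises the light; 0% = median of neutral control wells and 100% = median of 100 nM tunicamycin wells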
CDK5 p35 inh: blocks human CDK5/p35 kinase activity | AID 488839 | Q00535+Q15078 | hit rate 0.01% among 330,000 | Recombinant CDK5/p35, ADP-Glo luminescence, 60 min | inhibition, % at 10 µM;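 active means highest replicate inhibition of at least 50% and at least 75% of replicates reaching 50%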;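 further: plate controls were DMSO neutral control for no effect and GW8510 at 10 µM for full effect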
Casp6 inh: blocks human caspase-6 cleavage activity. P55212. purified caspase-6, Z-VEID-R110 cleavage fluorescence. inhibition, % at 12.5 µM. hit rate 0.53% among 350,000. AID 686996;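 active means mean inhibition across replicates at least about 35%, with every replicate also reaching that limit, limit read from the data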;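 further: 0% = median of neutral control wells and 100% = no fluorescence left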
Target sequence (P55212 24-179 limits assumed): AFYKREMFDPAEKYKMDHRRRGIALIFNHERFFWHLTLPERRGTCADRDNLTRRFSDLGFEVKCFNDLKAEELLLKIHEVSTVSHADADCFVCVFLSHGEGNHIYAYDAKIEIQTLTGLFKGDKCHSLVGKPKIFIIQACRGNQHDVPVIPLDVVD
Target sequence (P55212 194-293 limits assumed): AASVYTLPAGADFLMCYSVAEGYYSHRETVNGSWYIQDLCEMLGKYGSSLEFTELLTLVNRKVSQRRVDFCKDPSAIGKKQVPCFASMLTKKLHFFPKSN
SUMO Mot1 rescue: SUMOylation pathway inhibition by Mot1-301 growth rescue; S. cerevisiae Mot1-301 growth rescue, ATP luminescence, 38.5C; percent above DMSO median, 100 means doubled; growth rescue, % at 18.8 µM; hit rate 1% among 320,000; AID 2716;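 active means every valid replicate shows activation above 250% relative to neutral control wells; inactive means the rest, any valid replicate at or below 250%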;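 further: OY570 slx delta 5 strain wells were the positive control but not used for scaling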
Yeast Mot1 SUMO: inhibits SUMO pathway, affecting Mot1-301 yeast growth. shares compounds with SUMO Mot1 rescue. S. cerevisiae Mot1-301 galactose growth, ATP luminescence, 24 h; -100 = growth of slx-deleted rescue strain. growth activity, percent, % at 42 µM. 2,300 tested, under 10 active;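 active means Signal drops as the depositor expects, and the fitted half-maximal dose is no more than ten times the top valid tested dose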;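 further: more negative values mean stronger growth rescue toward the control strain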
The depositor's hits bear a star; · = not tested or not shown; + = active, no number.

SMILES | ALR H2O2 inh | NSD2 HMT inh | N-glyco inh | CDK5 p35 inh | Casp6 inh | SUMO Mot1 rescue | Yeast Mot1 SUMO
CC1CCN(CCCOc2ccc(OCc3ccccc3)cc2)CC1 | -2 | -1 | -1 | -2 | -3 | 551* | 0
O=C(C1COc2ccccc2O1)N1CCN(c2nc3ccccc3s2)CC1 (configuration not stated) | -33 | 0 | -1 | 0 | 0 | 3 | ·
COc1ccc(/C=C/C(=O)Nc2ccc(N3CCOCC3)cc2)cc1 | · | 0 | -3 | 0 | · | -13 | ·
C[C@H](CO)N1C[C@H](C)[C@H](CN(C)C(=O)Nc2ccc(F)cc2)Oc2ccc(NC(=O)Cc3ccccc3)cc2C1=O | · | · | · | · | 0 | · | ·
CC1=C(C(=O)N2CCOCC2)C(c2ccc(-c3ccccc3)cc2)NC(=S)N1 (configuration not stated) | -4 | 0 | 1 | 1 | 1 | -7 | ·
CCOC(=O)C1=NN(C(C)=O)C2(CC(=O)N(c3cc(C)cc(C)c3)C2=O)C1 (configuration not stated) | -8 | -3 | 1 | · | · | -8 | ·
COc1ccc(Nc2cc(NCCCO)c([N+](=O)[O-])c3nonc23)cc1 | 0 | -3 | 6 | 0 | 4 | 382* | 0
CC(=O)NC[C@@H]1[C@H](c2ccc(C3=CCCC3)cc2)[C@H](CO)N1C(=O)NC(C)C | · | · | · | · | 0 | · | ·
O=C1NC(=O)N(Cc2ccccc2)C1=O | -2 | -1 | 4 | 1 | -1 | + | 1
O=C(c1ccccn1)N(Cc1cc2ccccc2[nH]c1=O)C1CCCCC1 | 2 | 1 | 0 | -2 | · | 4 | ·
COc1ccccc1/C=C/C(=O)NNC(=O)c1cc(C)oc1C | · | 2 | 0 | 1 | 1 | -4 | ·
CCOP(=O)(OCC)C(Nc1cccc([N+](=O)[O-])c1)c1ccc(OC)cc1 (configuration not stated) | -2 | 2 | 1 | · | -3 | -22 | ·
COc1ccc(N2C(=O)CCC(C(=O)NCc3cccnc3)C2c2ccc(OC)c(OC)c2)cc1 (configuration not stated) | · | -4 | 0 | · | · | 359* | 1
CC(=O)N(C)C[C@@H]1Oc2ncc(-c3cccc(F)c3)cc2C(=O)N([C@H](C)CO)C[C@H]1C | · | · | · | · | 0 | · | ·
N#CCSc1nc2c(c(C3CC=CCC3)c1C#N)CCC2 (configuration not stated) | -10 | -6 | 0 | 0 | 0 | + | 1
CC1(C)CCc2cc(CN3CCN(c4ccccn4)CC3)ccc2O1 | 1 | 6 | -2 | 1 | -6 | 725* | 0
O=C1C2CC=C(Cl)CC2C(=O)N1c1ncn[nH]1 (configuration not stated) | -12 | 12 | 1 | -2 | · | 570* | 0
COc1ccc(C2=NN(C(=S)Nc3ccccc3)C(c3ccccc3)C2)cc1 (configuration not stated) | -5 | -2 | -7 | 1 | · | + | -1
COC(=O)c1ccc(Cn2cc(Cl)cn2)cc1 | -4 | 0 | -2 | 0 | · | 652* | 1
O=C(CN1CCc2ccccc21)NN1CC(=O)N(c2ccc(Cl)cc2)CC1=O | 0 | -1 | -2 | 2 | 0 | 484* | -1
O=C(CSc1nnnn1C1CC2CCC1C2)Nc1ccnc2ccccc12 (configuration not stated) | · | · | -3 | 1 | · | 775* | 0
CC(C)Oc1ccc(CCC(=O)NNC(=O)c2ccccc2C(=O)O)cc1 | -6 | 0 | 1 | 0 | 0 | 460* | 0
Cc1cc(C)nc(NS(=O)(=O)c2ccc(Br)cc2)n1 | -6 | -8 | -1 | 1 | · | 101 | ·
O=C(O)c1ccc(N/N=C/c2ccc(F)c(F)c2)cc1 | · | 3 | -13 | 0 | 4 | -13 | ·
C[C@H](CO)N1C[C@H](C)[C@H](CN(C)Cc2ccccn2)Oc2ncc(C3=CCCC3)cc2C1=O | · | · | · | · | -7 | · | ·
SMILES | ALR H2O2 inh | NSD2 HMT inh | N-glyco inh | CDK5 p35 inh | Casp6 inh | SUMO Mot1 rescue | Yeast Mot1 SUMO
Cc1cc(C)cc(C(=O)NCC(=O)N2CCN(c3cccc(Cl)c3)CC2)c1 | · | 24 | 1 | -1 | 1 | 53 | ·
Cc1ccc(/C=C2\SC(N3CCCC3)=NC2=O)cc1 | · | -1 | · | · | 1 | 477* | -1
CC(=O)Nc1ccc(S(=O)(=O)Nc2ccc(S(=O)(=O)Nc3ncccn3)cc2)cc1 | 0 | -1 | 1 | 0 | 3 | + | 0
O=C(COC(=O)/C=C/c1ccco1)NC1CCCCC1 | 1 | 1 | 2 | 1 | 17 | -10 | ·
O=C(Nc1ccc([N+](=O)[O-])cn1)c1ccc2c(c1)OCO2 | 4 | -1 | 0 | -1 | 11 | 605* | 2
c1ccc2c(C[C@@H]3CNCCN3CCCCC3CCCCC3)cccc2c1 | -26 | · | 0 | 2 | -3 | 402* | -3
NC(=O)CN1CCOCCN(CC(N)=O)CCOCC1 | -1 | · | · | · | · | 410* | 0
O=Nc1c(-c2cccc([N+](=O)[O-])c2)nc2ncccn12 | · | -1 | -2 | · | 1 | 556* | 0
N/C(=N\NC(=O)c1sccc1OCc1ccc(Cl)cc1Cl)c1ccccn1 | -1 | -5 | -4 | -4 | 1 | 529* | 0
O=C(NCc1csc(-c2cccs2)n1)Nc1ccc(F)cc1F | -11 | 1 | 2 | 3 | 0 | 438* | 0
COCC#Cc1cnc2c(c1)C(=O)N([C@H](C)CO)C[C@H](C)[C@@H](CN(C)S(C)(=O)=O)O2 | · | · | · | · | 0 | · | ·
CCN(c1ccccc1)S(=O)(=O)c1ccc(C(=O)NC2CCCCC2)cc1 | · | -10 | -3 | · | -1 | · | ·
COC(=O)c1cccc(NC(=O)c2ccc[n+]([O-])c2)c1 | 4 | · | 1 | -2 | 1 | 561* | 0
C[C@H](CO)N1C[C@H](C)[C@@H](CN(C)S(C)(=O)=O)Oc2ccc(NC(=O)Nc3cccc4ccccc34)cc2C1=O | · | · | · | · | 1 | · | ·
Nc1nc(CSc2nnnn2-c2ccc(F)c(Cl)c2)nc(N2CCOCC2)n1 | -2 | 0 | 1 | -2 | · | 0 | ·
C[C@@H]1CCCCO[C@@H](CN(C)S(=O)(=O)c2ccc(F)cc2)[C@H](C)CN([C@@H](C)CO)C(=O)c2cc(NC(=O)CCCN(C)C)ccc2O1 | · | · | · | · | 2 | · | ·
CC(=O)Nc1nc2ccc(NC(=O)c3ccco3)cc2s1 | -2 | 2 | 1 | 0 | · | -26 | ·
C[C@@H]1CN([C@@H](C)CO)C(=O)c2cc(C3=CCCCC3)cnc2O[C@@H]1CN(C)C(=O)c1ccc2c(c1)OCO2 | · | · | · | · | -3 | · | ·
Cc1ccc(Nc2n[nH]c(=S)s2)cc1C | · | 1 | 2 | · | 3 | · | ·
